Laboratory results: PubChem BioAssay (NCATS)
Inconclusive results are not listed. Activity calls are given as the source filed them. Unless noted, calls follow the shape of the dose curve; as a rule, active = well fitted curve in the direction sought with a large enough effect; inconclusive = small, poorly fitted or top-dose-only effect, or another doubt; inactive = no such curve, though single readings can be large; an effect the other way counts as inactive or inconclusive.

Experiments:
[1] = biological target: Cytochrome P450 3A4 (Homo sapiens) (UniProt P08684); test: qHTS Assay for Activators of Cytochrome P450 3A4 (AID 885); also: nearly all actives have a fitted effect of over 65% in size
Chain of Cytochrome P450 3A4 (Homo sapiens) (P08684 whole entry, looked up): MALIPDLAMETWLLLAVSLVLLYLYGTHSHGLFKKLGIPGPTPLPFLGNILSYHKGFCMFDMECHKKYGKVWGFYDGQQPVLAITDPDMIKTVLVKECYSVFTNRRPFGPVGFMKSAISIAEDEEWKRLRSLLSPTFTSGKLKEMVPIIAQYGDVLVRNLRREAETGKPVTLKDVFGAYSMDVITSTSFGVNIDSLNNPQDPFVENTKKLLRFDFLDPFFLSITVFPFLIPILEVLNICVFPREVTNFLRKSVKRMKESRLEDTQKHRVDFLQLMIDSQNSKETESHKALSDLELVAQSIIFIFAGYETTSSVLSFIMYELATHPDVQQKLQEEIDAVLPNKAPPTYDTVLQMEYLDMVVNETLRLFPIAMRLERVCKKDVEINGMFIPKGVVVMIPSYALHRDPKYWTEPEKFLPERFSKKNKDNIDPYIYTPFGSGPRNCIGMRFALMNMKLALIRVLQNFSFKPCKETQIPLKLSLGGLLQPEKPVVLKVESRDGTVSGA
How it was run: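 Activators are scored by enhanced luminescence from CYP3A4 conversion of luciferin-PPXE (25uM, equal to KM) to luciferin, after 60 min at RT with an NADPH-regenerating system.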

[2] = Confirmation and Secondary Assay for Modulators of Hemoglobin Beta Chain Splicing at IVS2 654 locus (AID 910);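 also: HeLa cells stably carrying EGFP split by mutant beta-globin IVS2-654 intron; % of control where 0% means no effect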
How it was run: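 HeLa cells stably expressing EGFP interrupted by β-globin IVS2-654 intron, seeded overnight in Opti-MEM/2% FCS, then treated 2 days at 37 °C. Restored splicing read as total peak GFP intensity per well by laser scanning cytometry (488 nm excitation, 500–520 nm emission); 500 nM antisense PNA as control.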

[3] = Confirmation and Secondary Assay for Modulators of Hemoglobin Beta Chain Splicing at IVS2 705 locus (AID 930);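 also: HeLa cells stably expressing the EGFP-705 splicing reporter; GFP fluorescence per well restored by corrected splicing of the IVS2-705 intron in EGFP; % of control where 0% means no effect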
How it was run: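 Stable HeLa line with EGFP disrupted by mutant beta-globin intron 2 (705). Overnight attachment, then 2 days of compound at 37C, 5% CO2. Signal: peak GFP intensity summed over objects 5-250 µm.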

[4] = qHTS Assay for Lipid Storage Modulators (AID 1519; calls by dose curve; as to activity change, negative = inhibition: % is scaled to controls: 0 for no effect and ±100 for the full control effect); details: Drosophila S3 cells, BODIPY lipid droplet/cell ratio, laser cytometry, cells loaded with oleic acid; for activity change, negative = inhibition: at 57.5 µM (top of the series)
How it was run: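 Cells seeded at 5,000 per well were treated with compounds over a concentration series and loaded with oleic acid (400 uM, as added). Lipid droplet fluorescence (488 nm excitation, 500-530 nm channel) was read by laser-scanning cytometry and normalized to 20 uM Triacsin C.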

[5] = measured here: cell count channel max response
[6] = measured here: lipid channel max response

## O=C(/C=C/c1ccccc1)c1ccc(O)cc1O
[1]
  Potency: inactive
[2]
  Potency: inactive
[3]
  Potency: inactive
[4]
  activity change, negative = inhibition: -11.9% (inactive)
[4]; [5]
  max response: 1.3%
[4]; [6]
  max response: -11.1%

## COc1cc(O)c(C(=O)/C=C/c2ccccc2)c(OC)c1
[1]
  Potency: inactive
[2]
  Potency: inactive
[3]
  Potency: inactive
[4]
  activity change, negative = inhibition: -11.9% (inactive)
[4]; [5]
  max response: 2.78%
[4]; [6]
  max response: -7.25%

## CC(C)c1c(O)ccc2c1CCC1[C@@](C)(CO)CCC[C@@]21C (stereo partly specified)
[1]
  Potency: inactive
[2]
  Potency: inactive
[3]
  Potency: inactive
[4]
  activity change, negative = inhibition: 10.8% (inactive)
[4]; [5]
  max response: 14.4%
[4]; [6]
  max response: 26.5%

## CC(=O)C1CCC2C3CC(C)C4=CC(=O)CC[C@@]4(C)C3C(O)C[C@@]12C (stereo partly specified)
[1]
  Potency: inactive
[2]
  Potency: inactive
[3]
  Potency: inactive
[4]
  activity change, negative = inhibition: 8.05% (inactive)
[4]; [5]
  max response: 8.18%
[4]; [6]
  max response: 24.3%

## O=c1c(O)c(-c2ccccc2)oc2ccccc12
[2]
  Potency: inactive
[3]
  Potency: inactive
[4]
  activity change, negative = inhibition: 0.0192% (inactive)
[4]; [5]
  max response: -10%
[4]; [6]
  max response: -11.2%

## CC(C)CC(NC(=O)OCC1c2ccccc2-c2ccccc21)C(=O)O (stereo unspecified)
[2]
  Potency: inactive
[3]
  Potency: inactive
[4]
  activity change, negative = inhibition: 2.46% (inactive)
[4]; [5]
  max response: 10.8%
[4]; [6]
  max response: 14.5%

## CC1=C(C(=O)O)N2C(=O)C(NC(=O)C(N)c3ccccc3)C2SC1 (stereo unspecified)
[2]
  Potency: inactive
[3]
  Potency: inactive
[4]
  activity change, negative = inhibition: 9.95% (inactive)
[4]; [5]
  max response: 9.88%
[4]; [6]
  max response: 24.8%

## CC(C)C1=CC2=CCC3[C@@](C)(CCC[C@@]3(C)C(=O)O)C2CC1 (stereo partly specified)
[1]
  Potency: inactive
[2]
  Potency: inactive
[3]
  Potency: inactive
[4]
  activity change, negative = inhibition: 4.85% (inactive)
[4]; [5]
  max response: 5.3%
[4]; [6]
  max response: 10.4%

## CCCCC(=O)O[C@@]1(C(=O)CO)C(C)CC2C3CCC4=CC(=O)C=C[C@@]4(C)[C@]3(F)C(O)C[C@]21C (stereo partly specified)
[1]
  Potency: inactive
[2]
  Potency: inactive
[3]
  Potency: inactive
[4]
  activity change, negative = inhibition: -6.08% (inactive)
[4]; [5]
  max response: 9.88%
[4]; [6]
  max response: 7.08%

## CC(C)=CCc1c2c(c(O)c3c(=O)c(O)c(-c4ccccc4)oc13)C=CC(C)(C)O2
[1]
  Potency: inactive
[2]
  Potency: inactive
[3]
  Potency: inactive
[4]
  activity change, negative = inhibition: 0.956% (inactive)
[4]; [5]
  max response: -0.903%
[4]; [6]
  max response: -0.353%

## CC(=O)OCC1OC(Oc2cc(OC(C)=O)c3c(=O)cc(-c4ccc(OC(C)=O)cc4)oc3c2)[C@@H](OC(C)=O)C(OC(C)=O)C1OC(C)=O (stereo partly specified)
[1]
  Potency: inactive
[2]
  Potency: inactive
[3]
  Potency: inactive
[4]
  activity change, negative = inhibition: -3.32% (inactive)
[4]; [5]
  max response: -1.21%
[4]; [6]
  max response: -5.92%

## O=C(NC1CCCCC1)NC1CCCCC1
[1]
  Potency: inactive
[2]
  Potency: inactive
[3]
  Potency: inactive
[4]
  activity change, negative = inhibition: 9.61% (inactive)
[4]; [5]
  max response: 16.8%
[4]; [6]
  max response: 30.7%

## CCC(C)(C)C(=O)OC1CC(C)C=C2C=CC(C)C(CCC3CC(O)CC(=O)O3)C21 (stereo unspecified)
[2]
  Potency: inactive
[3]
  Potency: inactive
[4]
  activity change, negative = inhibition: -9% (inactive)
[4]; [5]
  max response: 2.37%
[4]; [6]
  max response: -4.92%

## CC(C)c1ccc2c(c1)CCC1C(C)(C(N)=O)CCCC21C (stereo unspecified)
[2]
  Potency: inactive
[3]
  Potency: inactive
[4]
  activity change, negative = inhibition: -15.9% (inactive)
[4]; [5]
  max response: -2.05%
[4]; [6]
  max response: -18.2%

## C#CCCCCCCCCCCCc1ccco1
[1]
  Potency: inactive
[2]
  Potency: inactive
[3]
  Potency: inactive
[4]
  activity change, negative = inhibition: 2.25% (inactive)
[4]; [5]
  max response: 8.94%
[4]; [6]
  max response: 11.4%

## Cn1nnnc1SCC1=C(C(=O)O)N2C(=O)C(NC(=O)C(O)c3ccccc3)C2SC1 (stereo unspecified)
[2]
  Potency: inactive
[3]
  Potency: inactive
[4]
  activity change, negative = inhibition: 13.2% (inactive)
[4]; [5]
  max response: 9.16%
[4]; [6]
  max response: 26.7%

## COc1cc(O)c(C(=O)c2ccccc2)cc1O
[1]
  Potency: inactive
[2]
  Potency: inactive
[3]
  Potency: inactive
[4]
  activity change, negative = inhibition: 2.59% (inactive)
[4]; [5]
  max response: 7.29%
[4]; [6]
  max response: 11.7%

## CC(CN(C)C)CN1c2ccccc2Sc2ccccc21 (stereo unspecified)
[2]
  Potency: inactive
[3]
  Potency: inactive
[4]
  activity change, negative = inhibition: 6.07% (inactive)
[4]; [5]
  max response: -0.564%
[4]; [6]
  max response: 10.9%
